TTR transcr act = increases transthyretin transcription | AID 1117267 | SH-SY5Y TTR promoter Gaussia luciferase, luminescence; 100% = recombinant luciferase protein wells | hit rate 1.3% among 92,000 | activation, % at 16.7 µM;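 active means activation above the mean of all tested compounds plus 3 SD, cut at about 9.5% in these data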;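 further: cells exposed to compounds for one day before reading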
TTR inh HuH7 = counter-screen for TTR activators: TTR transcription inhibitors in HuH7 cells; shares compounds with TTR transcr act; HuH7 TTR promoter-Gaussia luciferase reporter, luminescence; inhibition, % at 16.7 µM; hit rate 4% among 1,100;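 active means average inhibition above the solvent-only control wells' mean plus 3 SD, cut at about 15% in these data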;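 further: inhibitors lower well luminescence so higher value means more inhibition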
TTR act confirm = confirmation of human transthyretin transcription activators; SHSY5Y TTR promoter Gaussia luciferase, luminescence; 100% = purified Lucia enzyme wells, no cells; activation, % at 16.7 µM; 1,100 tested, under 10 active; shares compounds with TTR transcr act; AID 1117280;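 active means mean activation above a set limit taken from the earlier primary screen, cut at about 11% in these data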
Hits are given with their value; i = inactive. Only a selection was taken, and hits are over-represented in it overall.

SMILES	TTR transcr act	others
O=C(Cn1cnc2ccccc2c1=O)N1CCOCC1	12	TTR inh HuH7=i;TTR act confirm=i
Cc1nc2sc(C(c3cccc(F)c3)N3CCCCC3)c(O)n2n1 (configuration not stated)	10.3	TTR inh HuH7=i;TTR act confirm=i
Cc1cccc(-n2c(SCC(=O)NCC3CCCO3)nc3ccccc3c2=O)c1C (configuration not stated)	i
Cc1cc(C)n(CC(O)COc2cccc(OCC(O)Cn3nc(C)cc3C)c2)n1 (configuration not stated)	i
Cc1ccc(-c2n[nH]c(=S)n2/N=C/c2cccs2)cc1	14	TTR inh HuH7=i;TTR act confirm=i
COc1cc(/C=N/NC(=O)c2cc(-c3cccs3)nc3ccccc23)ccc1O	i
CCOc1ccc(S(=O)(=O)N2CCN(C(=O)Cc3ccc(S(=O)(=O)N4CCOCC4)s3)CC2)cc1	i
COc1cc(C(=O)NC(=S)Nc2ccc3ccccc3c2)cc(OC)c1OC	i
COc1ccccc1CNC(=O)CNC(=O)c1sc2ccccc2c1Cl	i
COc1ccc(CNC(=O)c2onc(C)c2Cl)cc1	i
CCOc1cccc(CNc2ccc(O)cc2)c1OCc1ccc(Cl)cc1Cl	i
Cc1cc2ccc3ccccc3c2cc1CN(C)C	i
COC(=O)CSc1nc2cc3c(cc2cc1C)OCO3	i
Cc1c(N(C)C(=O)C23CC4CC(CC(C4)C2)C3)c(=O)n(-c2ccccc2)n1C	i
CC(=O)C1=C(O)C(=O)N(C)C1c1ccccc1[N+](=O)[O-] (configuration not stated)	i
COC(=O)c1ccc(NC(=O)CN2CCN(CCO)CC2)cc1	i
NS(=O)(=O)c1ccc(CNS(=O)(=O)c2cc(Cl)ccc2Cl)cc1	i
COc1ccc(Cc2nnc(-c3ccccc3)o2)cc1	i
O=C(NN=Cc1ccccc1OC(F)F)c1cccc(S(=O)(=O)N2CCCC2)c1	i
NS(=O)(=O)c1ccc(Cc2ncc(C(F)(F)F)cc2Cl)s1	i
Cc1cc(C(F)F)n2nc(C(=O)Nc3c(F)cc(F)cc3Br)nc2n1	i
CCOC(=O)c1c(-c2ccccc2)csc1NC(=O)C(C)NCCCN1CCOCC1 (configuration not stated)	13	TTR inh HuH7=i;TTR act confirm=i
CC(C)CN(C(=O)CCNC(=O)c1ccc(Cl)cc1)C1CCS(=O)(=O)C1 (configuration not stated)	i
CCCCOP(=O)(c1ccc(N(C)C)cc1)C(O)c1ccc(OC)c(OC)c1 (configuration not stated)	i
CC1C(=O)N(Cc2cn(CCC3OCCO3)nn2)CCS(=O)(=O)N1Cc1ccc(-c2cccc(N(C)C)c2)cc1 (configuration not stated)	37	TTR inh HuH7=i;TTR act confirm=i
SMILES	TTR transcr act	others
O=C(COC(=O)C(Cc1ccccc1)NC(=O)c1ccccc1)c1ccccc1 (configuration not stated)	i
Cc1noc(NC(=O)c2ccc(F)cc2)c1C#N	14	TTR inh HuH7=i;TTR act confirm=i
CSc1sc(-c2ccnc(SCC(=O)C(C)(C)C)n2)c2c1C(=O)CC(C)(C)C2	i
O=C(N/N=C/c1cccnc1)c1ccc2c(c1)OCCO2	18	TTR inh HuH7=i;TTR act confirm=i
Cc1c(C2(O)CCCCC2)[nH]c2cnccc12	i
Cc1ccc(NC(=O)CN(C)C(=O)COc2c(Cl)cc(Cl)c3ccc(C)nc23)cc1	13	TTR inh HuH7=i;TTR act confirm=i
O=C(CCn1c(=O)oc2ccccc21)N1CCN(c2ccccc2F)CC1	i
O=C(Nc1ccc2c(c1)OCO2)c1cncc(Br)c1	11	TTR inh HuH7=i;TTR act confirm=i
CCc1ccc(Nc2nc(N3CCOCC3)nc(N3CCOCC3)n2)cc1	i
COCC(=O)Nc1cc(OC)ccc1OC	i
O=[N+]([O-])c1ccc(N/N=C2/CCCCC2c2ccccn2)cc1 (configuration not stated)	i
O=C(COC(=O)c1ccccc1)c1ccc(Br)cc1	i
O=C(O)C1CC=CCC1C(=O)N1CC=C(c2ccccc2)CC1 (configuration not stated)	i
CCOC(=O)C1=C(c2ccccc2)OC(N)=C(C#N)C1C1CCCCC1 (configuration not stated)	i
Cc1ccc(NC(=O)Cc2n[nH]c(=S)n2C)cc1	10.7	TTR inh HuH7=i;TTR act confirm=i
Nc1nnnn1/N=C/c1cc(Br)ccc1O	12	TTR inh HuH7=i;TTR act confirm=i
CCN1C(=NCCc2ccc([N+](=O)[O-])cc2)N[C@@H](c2ccccc2)[C@H](C(=O)OC)[C@H]1C	i
O=C(Nc1ccccc1)c1cc(C2CCCN(C(=O)C3CC3)C2)on1 (configuration not stated)	10.0	TTR inh HuH7=i;TTR act confirm=i
Cc1ccc(C(=O)N2CCCC(CCC(=O)N3CCN(c4ccccn4)CC3)C2)s1 (configuration not stated)	i
Cc1cc(N2CCC(C)CC2)nc2ccccc12	i
O=C(c1ccccc1)N1CCN(C(=O)c2ccc3c(c2)OCCO3)CC1	i
COC(=O)c1ccc(-n2nnnc2SCC(=O)Nc2ccccc2C(=O)OC)cc1	i
C/C(=N\OC(=O)c1cccc(Cl)c1)c1sc(C)nc1C	i
CC(C)(C)C(=O)NNC(=O)c1cc(C(C)(C)C)nn1Cc1ccccc1	i
Cc1cccc(C(=O)Nc2onc(C)c2C#N)c1	i
SMILES	TTR transcr act	others
C[C@H](CO)N1C[C@H](C)[C@H](CN(C)S(=O)(=O)c2cccc(F)c2)Oc2cc(Br)ccc2S1(=O)=O	i
O=C(CN1C(=O)C(=O)N(Cc2ccco2)C1=O)c1c[nH]c2ccccc12	10.9	TTR inh HuH7=i;TTR act confirm=i
O=C(Cc1cccs1)N1CCN(S(=O)(=O)c2ccccc2)CC1	i
Cc1cccc(N(C(=O)Cn2nnc3ccccc32)C(C(=O)NCc2ccco2)c2ccncc2)c1C (configuration not stated)	i
Cc1c(/C=N/NC(=O)CNc2ccccc2)c2ccccn2c1C(=O)c1ccccc1	i
Nc1nonc1C(=O)NCCNc1ccc([N+](=O)[O-])cc1	i
CC(=O)N1CCN(S(=O)(=O)c2ccc(C)cc2)C1C (configuration not stated)	i
c1ccc2c3c(c(CN4CCCCC4)cc2c1)COC3	i
COc1ccc(/C=N/n2c(-c3cc(C)[nH]n3)n[nH]c2=S)cc1OC	i
CCCCNC(=O)C1(C)CCC(=O)N1CCCn1ccnc1 (configuration not stated)	i
CC1C(=O)N(Cc2cn(CCC3OCCO3)nn2)CCS(=O)(=O)N1Cc1ccc(-c2ccncc2)cc1 (configuration not stated)	i
CCC(C)(C)n1nnnc1C(c1cc2cccc(C)c2[nH]c1=O)N1CCN(C(=O)c2ccco2)CC1 (configuration not stated)	i
O=S(=O)(CC(O)COc1ccccc1Cl)c1ccccc1 (configuration not stated)	i
O=C(CNC(=O)c1ccccc1F)OCC(=O)N1CCCCC1	i
CC1CCC2(CC1)NC(=O)N(CC(=O)N1CCN(S(=O)(=O)c3ccccc3)CC1)C2=O (configuration not stated)	i
Cc1ccc(-c2[nH]c3ccccc3c2C(C[N+](=O)[O-])c2ccco2)cc1 (configuration not stated)	i
Cc1ccc(C)c(S(=O)(=O)N2CCN(C(=O)c3cc(-c4cccs4)nn3-c3ccccc3)CC2)c1	i
COc1ccc(NC(=O)CSc2nc3c(c(=O)n2-c2ccc(F)cc2)SCC3)c(OC)c1	15	TTR inh HuH7=i;TTR act confirm=i
COc1ccc(CNC(=O)C2(CC3CC(c4ccccc4)=NO3)CCN(C(=O)CCCCCBr)CC2)cc1 (configuration not stated)	i
O=C1C=C(c2ccc(-c3ccccc3)c(F)c2)C[C@@H](c2ccc3c(c2)OCO3)C1	i
O=C(NCc1ccccc1Br)c1ccco1	i
CCOC(=O)c1ccc(NC(=O)c2nc[nH]c2C(=O)NC[C@H](C)O)cc1	i
